# FMDV inh: antivirals against foot and mouth disease virus; FMDV antiviral cell-based qHTS; Potency, µM (top dose mostly 57.9 µM), inactives show at the top dose activity change, negative = inhibition, usual class: inhibitors; actives 1.2% (n = 410,000); AID 1159524; calls by dose curve; tested in HEK293T cells; further: read-out not given here; potency means the concentration at half of the fitted maximal effect; on the % scale 0 is the no-effect control and ±100 the full control effect; nearly all actives have a fitted effect of over 45% in size
# CHX counter: counter-screen hit for Shiga toxin inhibitors, cycloheximide | max response, % | actives 12% (n = 300,000) | cell reporter, cycloheximide protein synthesis inhibition counterscreen; in the data active means max response mostly above about 13%, no sharp cut-off; inactive means mostly below about 14%; further: read at 38.3 µM for the half of the compounds with a filed dose; 0% is about no effect
# Lassa entry inh: inhibitors of Lassa virus binding or cell entry; Lassa virus pseudotype entry inhibition, cell reporter; Potency, µM (titrated, usually from 37.9 µM), for inactives: top-dose activity change, negative = inhibition, usual class: inhibitors; actives 1.2% (n = 300,000); calls by dose curve; tested in HEK293 cells; further: potency means the concentration at half of the fitted maximal effect; on the % scale 0 is the no-effect control and ±100 the full control effect; nearly all actives have a fitted effect of over 50% in size
# Shiga inhibitor: inhibitors of Shiga toxin in Vero cells | inhibition, % at 38.7 µM | actives 9.2% (n = 290,000) | AID 2315 | Vero cells, Shiga toxin protein synthesis inhibition reporter; in the data active means inhibition mostly above about 28%, no sharp cut-off; inactive means mostly below about 43%; further: 0% is about no effect
# HCV inh: inhibitors of hepatitis C virus infection; AID 651820; Huh7.5.1 HCVcc-Cre infection, luciferase reporter, 44 h; actives 3.4% (n = 340,000); Potency, µM (highest dose often 41.8 µM), without a hit: at the top dose activity change, negative = inhibition, actives largely listed as inhibitors; active means well fitted inhibition curve with a large enough effect; inconclusive means small, poorly fitted or top-dose-only effect, or another doubt; inactive means no such curve, though single readings can be large or run the other way; further: potency means the concentration at half of the fitted maximal effect; on the % scale 0 is the no-effect control and ±100 the full control effect
#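 Reporter virus HCVcc-Cre (~0.5 moi) infects cells exposed to compound; seeding density 1,000 cells/well with 4 h settling beforehand. Luminescence, 15 sec read, taken 44 h post-infection following a 15 min RT substrate incubation.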
# Marburg entry inh: blocks Marburg virus binding to or entry into cells. Potency, µM (top dose mostly 37.8 µM), without a hit: at the top dose activity change, negative = inhibition, usual class: inhibitors. Marburg virus pseudotyped entry inhibition, cell reporter. actives 1.8% (n = 300,000); calls by dose curve; tested in HEK293 cells; further: potency means the concentration at half of the fitted maximal effect; on the % scale 0 is the no-effect control and ±100 the full control effect
# Active calls of the source: *; ? = inconclusive; · = no result given; + = active, no number; [ ] = another dose, or the depositor's remark. Most compounds without a hit are left out; they make up all but 13% or so of the library.
SMILES,FMDV inh,CHX counter,Lassa entry inh,Shiga inhibitor,HCV inh,Marburg entry inh
COc1ccc(OC)c(/C=C/C(=O)c2ccc(Cl)cc2)c1,22µM*,13,4%,23,?,-4%
Cc1ccc(SCC(=O)Nc2ccc(S(=O)(=O)Nc3ncccn3)cc2)cc1,-9%,3,6%,-2,-29%,?
COc1ccc(CCNC(=O)CCNS(=O)(=O)c2cccc3nsnc23)cc1OC,20%,-2,-14%,-10,5%,18%[46.1 µM]
O=C(c1ccccc1)c1cc2ccccc2oc1=O,30%,37,24%[46.1 µM],60*,-7%,-1%[46.1 µM]
COc1ccc(CC(=O)Nc2ccccc2NC(=O)Cc2ccc(OC)cc2)cc1,-2%,-1,·,-6,-12%,·
CCCn1cnc2c1c(=O)n(CCCCC(C)=O)c(=O)n2C,3%,·,-3%,·,·,?
CCCCOC(OCCCC)C(O)CSc1ccc2ccccc2c1 (stereo unspecified),·,·,·,·,·,-28%[14.2 µM]
Cc1[nH]c2ccccc2c1C(=O)NS(=O)(=O)Nc1ccccc1,3%,-1,-9%,5,7%,18%[46.1 µM]
Cn1c(=O)c2c(ncn2CCOc2ccc(F)cc2)n(C)c1=O,?,-1,-19%[46.1 µM],20,?,?
CCCc1cc(=O)n2nc(N3CCC(C(=O)N4CCN(c5cccc(OC)c5)CC4)CC3)sc2n1,?,1,·,-3,?,·
O=c1[nH]c(CSc2ccccn2)nc2c1cnn2-c1ccccc1,0%,15,1%,31*,?,20%
Cc1csc(NC(=O)c2ccc(S(=O)(=O)N3CCN(C)CC3)cc2)n1,27%,32*,14%[46.1 µM],58*,-6%,8%[46.1 µM]
CCOC(=O)c1sc(=S)n(C)c1NC(=O)c1ccc(C(C)(C)C)cc1,25µM*,-2,?,-12,-18%,14µM*
Cc1c(OCC(=O)NCC(O)c2ccccc2)ccc2c(-c3ccccc3)cc(=O)oc12 (stereo unspecified),-10%,-4,·,-3,32µM*,·
C/C(=N\NC(=O)c1ccco1)c1ccc(NC(=O)c2cccs2)cc1,6%,64*,2%,130*,?,-5%
O=c1[nH]c2ccccc2nc1/C=C/c1ccc(O)cc1,-1%,42*,?,70*,?,?
CCOc1cc(CNc2ccc3c(c2)OCCO3)cc(Br)c1OCC,32µM*,28*,-22%,67*,2µM*,?
CCCCN(CC)S(=O)(=O)c1ccc(C(=O)N(CCCN(C)C)c2nc3cc(C)cc(C)c3s2)cc1,?,-4,?,-18,?,?
COc1ccc(/C=C\c2onc(C)c2S(=O)(=O)N2CCC(C(=O)Nc3cccc(OC)c3)CC2)cc1,14µM*,·,?,·,·,?
Cc1ccc(C(=O)N(CC(C)C)c2nc3ccccc3s2)o1,-15%,2,?,5,?,-2%
Cc1ccccc1C(=O)N1CCN(c2ccc([N+](=O)[O-])c(NCc3ccco3)c2)CC1,-13%,-1,-10%,3,13µM*,?
COc1cc2nc(CN(C)Cc3nc4ccccc4c(=O)[nH]3)[nH]c(=O)c2cc1OC,5%,-6,1%,-15,0%,7%
O=C(CCNC(=O)c1ccc([N+](=O)[O-])cc1)NCCC1=CCCCC1,-17%,·,-22%,·,-5%[8.37 µM],0%[46.1 µM]
BrC(/C=C\c1ccccc1)=N/Nc1nc(N2CCOCC2)nc(N2CCOCC2)n1,0%,2,4%,2,-13%,?
O=[N+]([O-])c1ccc(N=Nc2ccc(O)c3ccccc23)cc1,-25%,·,-23%[46.1 µM],·,10µM*,?
SMILES,FMDV inh,CHX counter,Lassa entry inh,Shiga inhibitor,HCV inh,Marburg entry inh
Brc1cc2c(cc1/C=N/Nc1nc(N3CCCC3)nc(N3CCOCC3)n1)OCO2,?,3,-16%,-22,2.8µM*,-40%
CCOC(=O)C1=C(c2ccccc2)N=c2s/c(=C\c3cccc(O)c3)c(=O)n2C1c1cccs1 (stereo unspecified),·,-1,16µM*,-8,32µM*,?
O=C(OCCc1cc2ccccc2c(=O)o1)c1ccccc1C(F)(F)F,-27%,·,·,·,22µM*,·
C=CCn1c(-c2cccc([N+](=O)[O-])c2)n[nH]c1=S,-10%,6,?,-4,-8%,-2%[46.1 µM]
Cc1cccc(CNC(=O)c2cnc3sc(N4CCOCC4)nn3c2=O)c1,-19%,·,-1%[46.1 µM],·,·,·
CCN(CC)c1ccc(/C=C(/C#N)C(=O)NCc2ccccc2)o1,73%,50*,-17%,102*,?,21%
COc1cc(SC)ccc1C(=O)Nc1c(Cl)cncc1Cl,-10%,11,-19%,0,?,-29%[46.1 µM]
Cc1nnc(NC(=O)c2ccc3ccccc3c2)o1,22%,13,?,24,-3%,-30%
COc1cccc(C(=O)Nc2cc3c(cc2Cl)OCCCO3)c1,-4%,76*,-30%,84*,-7%,?
COc1ccccc1NC(=O)c1cc(S(=O)(=O)NCc2ccccc2)ccc1F,49%,-1,?,-7,?,?
CCc1ccc(-c2cc(C)no2)cc1S(=O)(=O)Nc1cc(C)on1,21%,-3,·,14,3%,·
CCN(CC)S(=O)(=O)c1ccc2nc(NC(=O)c3ccco3)sc2c1,15%,29*,?,78*,-3%,?
Cc1cc(C(=O)Nc2ccccc2)c(C)o1,14%,7,0%,-2,10%,16%
Cn1c(SCC(=O)N/N=C/c2ccc([N+](=O)[O-])s2)nnc1-c1ccc(Cl)cc1,?,10*,?,-11,?,12µM*
COc1ccc(Nc2nc(C)nc3sc4c(c23)CCC4)cc1O,-19%,2,?,3,?,?
CCOc1ccc(/C=C/C(=O)Nc2cccc(C(C)=O)c2)cc1,-23%,27*,0%,64*,13µM*,-25%
O=C(c1ccccc1)c1ccccc1N/C=C/c1nnnn1-c1ccccc1,9%,-1,13µM*,-8,6.3µM*,?
COc1ccc(N=Nc2c(C)[nH][nH]c2=O)cc1,37%,35*,-2%,103*,-6%,-3%[46.1 µM]
Cc1ccc(-n2[nH]c3c4c(ccc3c2=O)C(=O)c2ccccc2C4=O)cc1,-14%,-1,6%,-15,30%,?
O=C(OCc1nnc(-c2ccccc2)o1)C12CC3CC(CC(Br)(C3)C1)C2,10%,35*,·,56*,13%,·
COc1ccc(-n2ncc3c(NCc4ccc5c(c4)OCO5)ncnc32)cc1,56%,25*,4%,27*,-10%,-1%
N[C@H](C(=O)O)[C@H]1C[C@H]1C(=O)O,-9%,·,·,·,·,·
CCOc1ccc(S(=O)(=O)NCCC(=O)NC2=NCCS2)cc1,?,-3,6%,-12,6%,?
O=c1[nH]c(SCc2cccc(Cl)c2)nc2[nH]ncc12,-8%,20*,·,17,2%,·
CN1C[C@@H]2[C@@H]3C(=O)N(C)C(=O)[C@@H]3[C@](C)(C1=O)N2C(=O)c1ccc(Br)cc1,-12%,·,·,·,13%,·
CCOC(=O)/C(=C\c1ccc(OC)c(OC)c1)C(=O)c1cccnc1,?,0,-29%,1,3%,7%[46.1 µM]
COc1ccc(/C=C2\SC(=O)N(CCCC(=O)Nc3ccc(C(=O)O)cc3)C2=O)cc1,4µM*,·,·,·,·,·

# Screens (PubChem BioAssay)
